From PubChem BioAssay AID686979 (National Center for Advancing Translational Sciences (NCATS), 2013)
Several values for one entry are separate records, joined by “and”; a condition that tells them apart may be missing. Identical values can stand only once. The whole screen tested about 420,000 compounds, of which about 50,000 (12%) were called active. Another 26% or so got no clear call; they are omitted. Calls come from the whole dose curve; as a rule, active = well fitted inhibition curve with a large enough effect; inconclusive = small, poorly fitted or top-dose-only effect; inactive = flat fitted curve, though single readings scatter. The list comes from a sample in which actives are over-represented; it also holds similar structures and randomly drawn compounds. Where a call stands in place of a potency, no number is given.

Assay: qHTS for Inhibitors of human tyrosyl-DNA phosphodiesterase 1 (TDP1): qHTS in cells in presence of CPT; note: nearly all actives have a fitted effect of over 55% in size
Settings: chicken DT40 Tdp1-/-;hTDP1 cells + 20 nM CPT, ATP luminescence, 48 h; series mostly up to 46.2 µM
In short: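 Cell growth measured by CellTiter-Glo luminescence after a minimum 48 h, 37 C compound exposure with 20 nM CPT in Tdp1-knockout DT40 cells stably expressing hTDP1, seeded 400/well; qHTS titration format.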
Potency is the fitted concentration of half-maximal effect.

SMILES	Potency
CCOc1c(OC)cc(C2C(C#N)=C(N)Oc3n[nH]c(-c4ccncc4)c32)cc1OC (configuration not stated)	inactive
Cc1ccc2occ(/C=N/NC(=O)c3ccccc3C)c(=O)c2c1	16.4 µM (active)
Cc1cccc(/C=N/NC(=O)CNc2cccc3ccccc23)n1	18.4 µM (active)
Cn1nccc1C(=O)NC1CCCc2c1cnn2-c1ccccc1F (configuration not stated)	4.61 µM (active)
COc1ccccc1OCC(=O)Nc1ccccc1C(=O)NC1CC1	inactive
C[C@H]1CN([C@@H](C)CO)C(=O)CCCn2cc(nn2)CO[C@@H]1CN(C)S(=O)(=O)c1ccccc1C#N	inactive
CN[C@@H]1[C@H](O[C@H]2[C@H](O[C@H]3[C@H](O)[C@@H](O)[C@H](N=C(N)N)[C@@H](O)[C@@H]3N=C(N)N)O[C@@H](C)[C@]2(O)CO)O[C@@H](CO)[C@H](O)[C@H]1O	inactive
O=C(c1ccc(=O)oc1)N1CCC(C(O)(c2ccccc2)c2ccccc2)CC1	inactive
COc1cc(NC(=O)c2[nH]cnc2C(N)=O)cc(C(=O)Nc2cccc(C(F)(F)F)c2)c1	20.6 µM (active)
CCOC(=O)CCCNC(=O)CN1C(=O)NC(CCc2ccccc2)C1=O (configuration not stated)	inactive
Cc1cccc(C)c1NC(=O)CS(=O)CC(=O)N1CCN(c2ccccc2)CC1 (configuration not stated)	inactive
Cc1onc(-c2ccccc2)c1-c1nnc(COC(=O)c2ccc(N(C)C)cc2)o1	20.6 µM (active)
O=c1c2c(-c3ccccc3)ccnc2[nH]n1-c1ccccc1	inactive
COc1cccc(NC(=O)CN(C)C(=O)c2cc(Cl)nc3ccccc23)c1	inactive
Clc1ccc(-c2nnc(-c3ccccc3)nc2N2CCSCC2)cc1	16.4 µM (active)
CCCCn1c(SCC(=O)N2CCCC2=O)nc2cc(S(N)(=O)=O)ccc21	inactive
COc1ccc(C(=O)COC(=O)C(O)c2ccccc2)c(OC)c1 (configuration not stated)	inactive
Cc1ccc(C)c(N2C(=O)N(Cc3c(F)cccc3Cl)c3ccccc3S2(=O)=O)c1	18.4 µM (active)
Cc1cc(C)nc(SCc2nnc(SCC(=O)Nc3ncc(C)s3)n2Cc2ccco2)n1	inactive
Cc1cc(OCCN2CCCC2)cc(C(C)C)c1	inactive
CCc1ccc(OCC(=O)OC(C)C(=O)NC2CC2)cc1 (configuration not stated)	inactive
O=C(Nc1ccccc1Cl)N1CCN(c2ccc3nncn3n2)CC1	inactive
COc1cc(/C=C/C(=O)O)cc(S(=O)(=O)Nc2ccccc2SC)c1OC	inactive
Cc1ccc(C)c(NS(=O)(=O)c2c(C)[nH]c(C)c2C(=O)N2CCCCC2)c1	inactive
O=C1C=C(c2cccc(Br)c2)C[C@@H](c2ccc(F)cc2)C1	inactive

SMILES	Potency
CN(NC(=O)C1CC(=O)N(c2ccccc2)C1)C1=NS(=O)(=O)c2ccccc21 (configuration not stated)	inactive
COc1ccc(NS(=O)(=O)c2cccc3nsnc23)cc1Cl	inactive
COc1ccc(S(=O)(=O)NCC(c2ccco2)N2CCOCC2)cc1 (configuration not stated)	inactive
CCN(CC)CCOc1ccc2c(c1)C(=NNC(=O)c1ccccn1)c1cc(OCCN(CC)CC)ccc1-2	5.17 µM (active)
Oc1c(C(c2ccc(F)cc2)N2CCN(Cc3ccccc3)CC2)sc2nc(-c3ccco3)nn12 (configuration not stated)	inactive
CC1CCN(C(=O)/C(=C\c2ccccc2)NC(=O)c2ccccc2)CC1	inactive
NS(=O)(=O)c1cccc(NC(=O)COC(=O)c2cc([N+](=O)[O-])ccc2N2CCCC2)c1	inactive
O=c1[nH][nH]c(=O)c2cc(N3CCCC3)ccc12	inactive
CC(=O)O[C@]1(C(C)=O)CC[C@H]2[C@@H]3CCC4=CC(=O)CC[C@]4(C)[C@@]3(F)[C@@H](O)C[C@@]21C	inactive
C/C(=N\NC(N)=S)c1ccncc1	inactive
CCC(=O)Nc1ccc(C(=O)N2CCN(C(=O)c3ccco3)CC2)cc1	inactive
Cc1nn(C)c(C)c1S(=O)(=O)N1CCC(CO)(Cc2ccc(Cl)cc2)CC1	inactive
Cc1ccc(S(=O)(=O)NCCSc2ccccc2)cc1[N+](=O)[O-]	inactive
COc1ccccc1CC(=O)Nc1ccc([N+](=O)[O-])cc1OC	inactive
Cc1csc(=NC(=O)c2ccccc2)n1CCO	inactive
CN1CCN(C(=O)C2=C[C@H](c3ccc4c(c3)OCO4)C[C@H](OCc3ccc(CO)cc3)O2)CC1	inactive
O=C(C1CCC(Cn2c(=O)c3sccc3n(Cc3ccccc3F)c2=O)CC1)N1CCCCC1 (configuration not stated)	23.1 µM (active)
Nc1ccc(C(=O)Nc2ccccc2N)cc1	2.37 µM (active) and 5.8 µM (active)
Cc1cc(NC(=O)CSc2ncc(C(=O)Nc3ccc(Cl)cc3)c(=O)n2C)no1	inactive
O=C(CCn1c(=O)[nH]c2ccccc2c1=O)NCCCN1CCN(c2cccc(Cl)c2)CC1	20.6 µM (active)
CCC(=O)N1CCc2cc(Br)c(S(=O)(=O)NCCN3CCCCC3CC)cc21 (configuration not stated)	inactive
NS(=O)(=O)c1cc(C(=O)OCC(=O)NNC(=O)c2ccccc2)ccc1Cl	inactive
COc1ccc(NS(=O)(=O)c2ccc(C)c(C(=O)NNC(=O)c3csc(N4CCOCC4)n3)c2)cc1	inactive
CCN1C(=O)N[C@@H](c2ccccc2)C(C(=O)OC)=C1C	inactive
CCOC(=O)C1=C(O)CSC1=Nc1cccc(Cl)c1	inactive

SMILES	Potency
COc1ccc2c(c1)C(NS(=O)(=O)OCC(Cl)(Cl)Cl)CCC2 (configuration not stated)	inactive
COc1ccc(NC(=O)CSCc2ccc([N+](=O)[O-])cc2)cc1OC	inactive
Cc1ccc(OC(=O)c2cncc(Br)c2)c(C)c1	inactive
CC(=O)Nc1ccc(-c2cn3cccnc3n2)cc1	inactive
COc1ccc(C(=O)Nc2onc3c2CCCC3)cc1	inactive
CC1(c2ccc3ccccc3c2)NC(=O)N(CC(N)=O)C1=O (configuration not stated)	inactive
CCC(C)(C)NC(=O)CN(C(=O)CCC(=O)Nc1cc(C)ccn1)c1ccc2c(c1)OCCO2	inactive
Cc1cc(C)cc(NC(=O)Cn2nc(N3CCN(c4ccccc4)CC3)ccc2=O)c1	inactive
CCOC(=O)N(Cc1ccccc1)C1CC1	inactive
C=CCOc1ccc(/C=C/C(=O)OCC(=O)NCC2CCCO2)cc1 (configuration not stated)	inactive
c1ccc2c(NC3C4CC5CC(C4)CC3C5)nc(N3CCOCC3)nc2c1 (configuration not stated)	10.3 µM (active)
CCC(Sc1nc2n[nH]c(C)c2c(=N)n1-c1ccccc1Cl)C(=O)N(CC)CC (configuration not stated)	18.4 µM (active)
COc1ccc(/C(N)=N/OC(=O)CCCc2ccccc2)cc1	inactive
COC(=O)[C@@H]1CC2=CC(=O)CC[C@]2(C)[C@@]23O[C@@H]2C[C@@]2(C)[C@@H](CC[C@@]24CCC(=O)O4)[C@H]13	inactive
CC(=O)CSc1nc(CCc2ccccc2)c(C#N)c(=O)[nH]1	inactive
CCOC(=O)c1sc2nc(C)[nH]c(=O)c2c1C	inactive
CC(O)c1nc2c(c(=O)n(C)c(=O)n2C)n1C (configuration not stated)	inactive
CC(=O)NCC(=O)N1CCC(n2nccc2NC(=O)CCCc2ccccc2)CC1	inactive
CCNc1c(NS(=O)(=O)c2ccc(C3CCCCC3)cc2)c(=O)oc2ccccc12	18.4 µM (active)
Cc1cc(C)c2c(-n3cccc3)c(NC(=O)OCc3ccccc3)sc2n1	inactive
Cc1ccc(-n2ncc3c(=O)[nH]cnc32)c(C)c1	inactive
Cc1cccc(C(=O)NCCCN(C)CCCNC(=O)c2cccc(C)c2)c1	inactive
O=C1CC[C@H](O)CCN1[C@H](CSc1ccc(Br)cc1)Cc1ccccc1	11.2 µM (active) and 14.6 µM (active)
O=C1CSc2ccc(S(=O)(=O)NCc3ccccc3)cc2N1	inactive
Nc1nc2ncccn2c1-c1ccccc1	inactive

SMILES	Potency
Nc1cc2c(cc1Br)-c1ccc(F)cc1C2=O	inactive
COc1ccc(CN2CCNC(=O)C2CC(=O)N(C)Cc2ccccn2)cc1OC (configuration not stated)	inactive
O=C(NCCCn1ccnc1)Nc1ccc(Cl)cc1Cl	inactive
COc1ccccc1-c1nn(Cc2ccccc2)cc1C(=O)N1CCN(c2ncccn2)CC1	25.9 µM (active)
Cc1cccc(-n2c(SCC(N)=O)nc3c(c2=O)C2(CCCCC2)Cc2ccccc2-3)c1	inactive
CCOC(=O)c1cc2c(=O)n3ccccc3nc2n(CC2CCCO2)c1=NC(=O)c1ccc(C(C)(C)C)cc1 (configuration not stated)	inactive
Cc1ccc(NC(=O)C(c2ccccc2)N2CCN(C(=O)c3ccco3)CC2)cc1 (configuration not stated)	inactive
COc1ccccc1C(=O)NCCC(=O)NCC(c1ccco1)N1CCCCC1 (configuration not stated)	inactive
COc1ccc(C(=O)Nc2ccc(-n3nncc3-c3ccccc3)cc2)cc1OC	3.66 µM (active)
CN1CC(=O)N=C1N	inactive
C[C@H](CO)N1C[C@H](C)[C@@H](CN(C)Cc2ccc3c(c2)OCO3)OCc2cnnn2CCCC1=O	inactive
Cc1cc(C)c(S(=O)(=O)N2CCC(C(=O)OCc3c(C)noc3C)CC2)c(C)c1	inactive
CCn1c(C)cc(=O)cc1-c1ccc(Cl)cc1	inactive
CCOC(=O)N1CCN(S(=O)(=O)c2ccc(-n3cnnn3)cc2)CC1	inactive
O=C(c1ccc(Cl)c(Cl)c1)N1CCCC1	inactive
O=C(CSc1nc(C2CC2)nc2ccccc12)Nc1cccc(O)c1	inactive
COc1ccc(NC(=O)Nc2cccc(-c3noc(C)n3)c2)cc1	inactive
CCc1ccc(NC(=O)Cn2nnc(C(=O)NCc3ccc(OC)cc3)c2N)cc1	inactive
CC(C)Nc1nnc(SCC(=O)c2c[nH]c3ccccc23)s1	inactive
CSC1=NC2(C)CCCCC2C12C=CC(=O)C=C2 (configuration not stated)	inactive
CC(NC(=O)c1ccccc1)C(=O)Nc1ccccc1 (configuration not stated)	inactive
Cc1ccc(C2CC(c3cccc(C)c3)n3nc(N)nc3N2)cc1 (configuration not stated)	inactive
